Reference: PubChem BioAssay (NCATS)
Inconclusive results are not listed. Activity calls are given as the source filed them. Calls come from the whole dose curve; as a rule, active = well fitted cell-killing curve with a large enough effect; inconclusive = small, poorly fitted or top-dose-only effect, or effect the other way; inactive = flat fitted curve, though single readings scatter.

Tests used:
Assay in all cases: Primary qHTS to identify gynecologic anti-cancer compounds using libraries of approved drugs and bioactive compounds (AID 1345084); note: nearly all actives have a fitted effect of over 55% in size
Conditions in all cases: Gynecologic cancer cell panel viability, ATPlite luminescence, 48 h; series mostly up to 57.5 µM
JEG-3 = test system: JEG-3
In short: (§1)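 ATP-based viability (ATPlite), 1,000 cells/well, 16 h pre-incubation, 48 h compound at 37 C, 5% CO2, 15 min RT before read.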

OV90 = test system: OV90
In short: as §1

PA-1 = test system: PA-1
In short: as §1

Tov-21-G = test system: Tov-21-G
In short: as §1

Tov112D = test system: Tov112D
In short: as §1

SKOV3 = test system: SKOV3
In short: as §1
% is set by controls: 0 for no effect and ±100 for the full control effect; potency is the fitted concentration of half-maximal effect.

C[C@@H]1O[C@@H](O[C@H]2[C@H](OC(=O)[C@]34CCC(C)(C)C[C@H]3C3=CCC5[C@@]6(C)C[C@H](O)[C@H](O[C@@H]7O[C@H](CO)[C@@H](O[C@@H]8O[C@H](CO)[C@@H](O)[C@H](O)[C@H]8O)[C@H](O)[C@H]7O)[C@@](C)(CO)C6[C@H](O)C[C@@]5(C)[C@]3(C)C[C@H]4O)OC[C@H](O)[C@@H]2O)[C@H](O)[C@H](O)[C@H]1O[C@@H]1OC[C@@H](O)[C@H](O[C@@H]2OC[C@](O)(CO)[C@H]2O)[C@H]1O (stereo partly specified)
inactive: activity change, negative = cytotoxicity (JEG-3) 7.67% [at 6.55 µM] | activity change, negative = cytotoxicity (OV90) 4.05% [at 6.55 µM] | activity change, negative = cytotoxicity (PA-1) -7.05% [at 6.55 µM] | activity change, negative = cytotoxicity (Tov-21-G) 2.26% [at 6.55 µM] | activity change, negative = cytotoxicity (Tov112D) 2.65% [at 6.55 µM]

C[C@H]1[C@H](C)CC[C@]2(C(=O)O)CC[C@]3(C(=O)O)C(=CCC4[C@@]5(C)CC[C@H](O[C@@H]6O[C@H](C)[C@@H](O)[C@H](O)[C@H]6O)C(C)(C)C5CC[C@]43C)[C@H]12 (stereo partly specified)
inactive: Potency (JEG-3) | Potency (OV90) | Potency (PA-1) | Potency (Tov-21-G) | Potency (Tov112D)

O=C(O)c1cnn(-c2nc3cc(OC(F)(F)F)c(Cl)cc3[nH]2)c1
inactive: Potency (JEG-3) | Potency (OV90) | Potency (PA-1) | Potency (Tov-21-G) | Potency (Tov112D)

COc1cc(/C=C/C(=O)OC(C)(C)C(OC2OC(CO)C(O)C(O)C2O)C(=O)OCc2ccc(OC3OC(CO)C(O)C(O)C3O)cc2)ccc1O (stereo unspecified)
inactive: Potency (JEG-3) | Potency (OV90) | Potency (PA-1) | Potency (Tov-21-G) | Potency (Tov112D)

C[C@@H](Nc1cc(NS(=O)(=O)N2CCC2)nc(SCc2cccc(F)c2F)n1)[C@@H](O)CO
inactive: Potency (JEG-3) | Potency (OV90) | Potency (PA-1) | Potency (Tov-21-G) | Potency (Tov112D)

CC1(C)CCC[C@@]2(C)[C@H]1[C@H](O)C=C1COC(=O)[C@@]12O
inactive: Potency (JEG-3) | Potency (OV90) | Potency (PA-1) | Potency (Tov-21-G) | Potency (Tov112D)

COC1CCCC/C(C)=C/C2C=C(C)C(C)C3C(CC(C)C)NC(=O)C23C(=O)C1 (stereo unspecified)
inactive: Potency (JEG-3) | Potency (OV90) | Potency (PA-1) | Potency (Tov-21-G) | Potency (Tov112D)

C[C@@H]1O[C@@H](O[C@@H]2[C@@H](O)[C@H](O[C@@H]3[C@@H](O)[C@@H](O)[C@H](O[C@H]4[C@H](OC(=O)[C@]56CCC(C)(C)C[C@H]5C5=CCC7[C@@]8(C)C[C@H](O)[C@H](O[C@@H]9O[C@@H](C)[C@H](O)[C@@H](O)[C@H]9O)[C@@](C)(CO)C8CC[C@@]7(C)[C@]5(C)C[C@H]6O)O[C@H](C)[C@H](O)[C@@H]4O)O[C@H]3C)OC[C@H]2O)[C@H](O)[C@H](O)[C@H]1O (stereo partly specified)
inactive: activity change, negative = cytotoxicity (JEG-3) 1.34% [at 6.55 µM] | activity change, negative = cytotoxicity (OV90) 4.8% [at 6.55 µM] | activity change, negative = cytotoxicity (PA-1) 7.81% [at 6.55 µM] | activity change, negative = cytotoxicity (Tov-21-G) -0.124% [at 6.55 µM] | activity change, negative = cytotoxicity (Tov112D) 9.68% [at 6.55 µM]

C=C(C(=O)O)[C@@H]1CC=C2CCC[C@H](C)[C@@]2(C)C1
inactive: Potency (JEG-3) | Potency (OV90) | Potency (PA-1) | Potency (Tov-21-G) | Potency (Tov112D)

CC1(C)CCCC2(C)C3=C(C(=O)OC3O)C(O)CC12 (stereo unspecified)
inactive: Potency (JEG-3) | Potency (OV90) | Potency (PA-1) | Potency (Tov-21-G) | Potency (Tov112D)

COC(=O)[C@@H]1C2CC3c4[nH]c5ccccc5c4CCN3CC2CC[C@@H]1O (stereo partly specified)
inactive: Potency (JEG-3) | Potency (OV90) | Potency (PA-1) | Potency (Tov-21-G) | Potency (Tov112D)

CCOC(=O)[C@H]1O[C@@H]1C(=O)N[C@@H](CC(C)C)C(=O)NCCC(C)C
inactive: Potency (JEG-3) | Potency (OV90) | Potency (PA-1) | Potency (Tov-21-G) | Potency (Tov112D)

CC(C)C(=O)O[C@@H]1[C@@H](O)[C@@H](O[C@H]2O[C@H](CO)[C@@H](O)[C@H](O)[C@H]2O)O[C@H](CO)[C@H]1O
inactive: Potency (JEG-3) | Potency (OV90) | Potency (PA-1) | Potency (Tov-21-G) | Potency (Tov112D)

COC1=CC(=O)O[C@@H](/C=C/c2ccccc2)[C@@H]1O
inactive: Potency (JEG-3) | Potency (OV90) | Potency (PA-1) | Potency (Tov-21-G) | Potency (Tov112D)

COc1cc(/C=C/C(=O)OC2CC(C)=C(C(=O)O)/C2=C/CO[C@@H]2O[C@H](CO)[C@@H](O)[C@H](O)[C@H]2O)ccc1O (stereo partly specified)
inactive: Potency (JEG-3) | Potency (OV90) | Potency (PA-1) | Potency (Tov-21-G) | Potency (Tov112D)

CCCCS(=O)(=O)Nc1ncnc(OCCOc2ncc(Br)cn2)c1-c1ccc(Br)cc1
inactive: Potency (JEG-3) | Potency (OV90) | Potency (PA-1) | Potency (Tov-21-G) | Potency (Tov112D)

COC(=O)C1C(c2ccc(O)cc2)C(C(=O)OC)C1c1ccc(O)cc1 (stereo unspecified)
inactive: Potency (JEG-3) | Potency (OV90) | Potency (PA-1) | Potency (Tov-21-G) | Potency (Tov112D)

COC(=O)C1=CO[C@@H](O[C@@H]2O[C@H](CO)[C@@H](O)[C@H](O)[C@H]2O)[C@@H]2[C@@H](C(=O)OC)[C@@H](O)C(O)[C@H]12 (stereo partly specified)
inactive: Potency (JEG-3) | Potency (OV90) | Potency (PA-1) | Potency (Tov-21-G) | Potency (Tov112D)

CCN[C@@H]1C[C@H](N)[C@@H](O[C@H]2OC(CN)=CC[C@H]2N)[C@H](O)[C@H]1O[C@H]1OC[C@](C)(O)[C@H](NC)[C@H]1O
inactive: Potency (JEG-3) | Potency (OV90) | Potency (PA-1) | Potency (Tov-21-G) | Potency (Tov112D)

C[C@@H]1O[C@@H](OC[C@H]2O[C@@H](OCCc3ccccc3)[C@H](O)[C@@H](O)[C@@H]2O)[C@H](O)[C@H](O)[C@H]1O
inactive: Potency (JEG-3) | Potency (OV90) | Potency (SKOV3) | Potency (Tov-21-G) | Potency (Tov112D)

COc1cc(N2CCC(N(C)C)CC2)ccc1Nc1ncc(Cl)c(Nc2ccccc2P(C)(C)=O)n1
active: Potency (OV90) 1.58 µM | Potency (PA-1) 8.91 µM | Potency (SKOV3) 3.55 µM | Potency (Tov-21-G) 7.08 µM | Potency (Tov112D) 10 µM

CC1(C)CC(=O)N(CCCCN2CCN(c3ncccn3)CC2)C(=O)C1
inactive: Potency (JEG-3) | Potency (OV90) | Potency (SKOV3) | Potency (Tov-21-G) | Potency (Tov112D)

OC[C@H]1O[C@@H](Oc2cc(O)cc(/C=C/c3ccc(O)cc3)c2)[C@H](O)[C@@H](O)[C@@H]1O
inactive: Potency (OV90)
